# PubChem BioAssay (NCI)
# The panel holds about 83,000 compounds, 20% with a hit somewhere; the sample as a whole holds those more often.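 In brief: 96-well plates, 48 h treatment, single concentration, percent growth endpoint.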 The source made the active and inactive calls.
# Tested on: SW-620 colon
# Experiment: NCI-60 one-dose screen, 48 h (100 = growth as untreated, 0 = no growth, -100 = all killed)
# Settings: 10 µM unless noted
# Protocol: Growth inhibition of the SW-620 human tumor cell line is measured as a screen for anti-cancer activity. Cells are grown in 96 well plates and exposed to the test compound for 48 hours. Compounds are tested at a single concentration, which is 10^-5 M for most compounds. The reported endpoint is percent growth (GI% or GIPRCNT), where numbers from 0 - 100% represent growth inhibition, and numbers from -100% - 0 represent cell death. For example, a value of 40 represents 60% growth inhibition. A value of 0 means no net growth occurred over the course of the experiment. A value of -40 indicates 40% of cells at the beginning of the experiment died by the end of the experiment. A value of -100 means all cells are dead at the end of the experiment.
# NCI-60 Human Tumor Cell Lines Screen was performed using the standard one-dose NCI protocol, which is described in more detail at https://dtp.cancer.gov/discovery_development/nci-60/default.htm.
# Compounds with GIPRCNT values below 10 were considered active. Activity score was based on GIPRCNT using the following formula: […]
# Score is 0 for GIPRCNT values of 100 or above, 50 for GIPRCNT values of 0, and 100 for GIPRCNT values of -100.
row,SMILES,growth
1,CCN(CC)P(=O)(N(CC)CC)N(CCCSC/C=C(\C)CC/C=C(\C)CCC=C(C)C)CCCN1CCN(C)CC1,101% (inactive)
2,COc1cc(-c2nc(-c3nc4ccccc4[nH]3)cc3c2[nH]c2ccccc23)cc(OC)c1OC,56.5% (inactive)
3,CC(=O)OCC1OC(OCC2OC(OC(C)=O)C(OC(C)=O)C(OC(C)=O)C2OC(C)=O)C(OC(C)=O)C(OC(C)=O)C1OC(C)=O (stereo not given),105% (inactive)
4,COc1ccc(Cn2cc(COc3cc(/C=C/C(=O)c4cc(OC)c(OC)c(OC)c4)ccc3OC)nn2)cc1,19.8% (inactive)
5,COc1cccc(NC(=O)c2sc3nc4c(cc3c2N)CCCC4)c1,32.1% (inactive)
6,C=C1C(=O)O[C@H]2[C@H]1CC/C(COC(=O)NCc1ccc(OC)cc1)=C\CC[C@@]1(C)O[C@@H]21,1.83% (active)
7,O=C(/C=C/c1ccccc1)n1c(-c2ccc(Cl)cc2)nc2ccccc21,-55.1% (active)
8,CCN1C(=O)N[C@H]2[C@@H]3NC(=O)c4ccc(Cl)n4[C@@H]3C[C@]21O,3.96% (active)
9,COc1cc(CNC(=O)CSc2nc3ccccc3c(=O)n2Cc2cc(OC)c(OC)c(OC)c2)cc(OC)c1OC,109% (inactive)
10,COc1cc(-c2n[nH]nc2-c2ccc3c(c2)OCCO3)cc(OC)c1OC,19.4% (inactive)
11,O=C(Nc1ccc(Br)c(Cl)c1)c1cc(F)ccc1O,7.76% (active)
12,O=S(=O)(NCCCNc1cc(-c2cn(-c3ccccc3)nc2-c2cccc(O)c2)ccn1)c1ccc(Cl)cc1,15.6% (inactive)
13,COc1cccc(/C=C2\SC(N3CCN(c4ccccn4)CC3)=NC2=O)c1,97.9% (inactive)
14,COc1ccc(/C(=N\O)c2cc(OC)c(OC)c(OC)c2)c(OC)c1N,23.4% (inactive)
15,CCn1cc(C(=O)O)c(=O)c2cc(F)c(N3CCN(S(=O)(=O)c4ccc(OC)c(OC)c4)CC3)cc21,113% (inactive)
16,O=C(Cc1n[nH]c(=O)c2ccccc12)OCc1c(Cl)cccc1Cl,86.9% (inactive)
17,COc1ccc(-c2nc3sccn3c2-c2ccnc(NCCCNS(=O)(=O)c3ccc4ccccc4c3)n2)cc1,105% (inactive)
18,O=[N+]([O-])c1c(S(=O)(=O)O)cc2cc(S(=O)(=O)O)ccc2c1[N+](=O)[O-],105% (inactive)
19,O=C(O)C(Cc1ccccc1)N1C(=O)/C(=C/C(Cl)=C/c2ccc([N+](=O)[O-])cc2)SC1=S (stereo not given),5.12% (active)
20,Clc1ccc([I+]c2ccc(Cl)cc2Cl)c(Cl)c1,-43.4% (active)

row,SMILES,growth
1,CC(=O)Nc1nc(C(=O)N2N=C(C)/C(=C/c3ccc(Cl)cc3)C2=O)cs1,109% (inactive)
2,COc1ccc(/C=C(\C#N)c2ccc([N+](=O)[O-])cc2)c2ccccc12,74.4% (inactive)
3,CCC(=O)Oc1ccc2c(c1)CC[C@@H]1[C@@H]2CC[C@]2(C)C[C@H](OC(=O)CC)C[C@@H]12,48.2% (inactive)
4,N#Cc1ncc(-c2ccc(F)c(F)c2F)c(NC2CCCCCC2)n1,98% (inactive)
5,COc1ccc(C(=O)c2cc(OC)c(OC)c(OC)c2)cc1/C=C/C(=O)c1ccc(O)cc1,-24.1% (active)
6,O=c1cc(C2NCCc3c2[nH]c2ccccc32)c2c(ccc3ccccc32)o1 (stereo not given),59.6% (inactive)
7,N#Cc1ccc(NC(=O)c2ccc3cccnc3c2O)cc1,23.1% (inactive)
8,COc1cc(C(=O)N2CCN(C(=O)c3ccco3)CC2)c(N)cc1OCc1ccccc1,105% (inactive)
9,COc1cc2c(cc1OCCCCn1c(-c3cc(=O)c4ccccc4o3)nc3ccccc31)N=C[C@@H]1CCCN1C2=O,86.6% (inactive)
10,NCCSC(c1ccccc1)(c1ccccc1)c1ccccc1,19.1% (inactive)
11,CC1=NN2C(=NC3=C(CCC/C3=C\c3ccc(Cl)cc3)C2c2ccc(Cl)cc2)S1 (stereo not given),97.3% (inactive)
12,Nc1c(C(=O)Nc2cccc(C(F)(F)F)c2)sc2nc3c(cc12)CCCCC3,58.3% (inactive)
13,Cc1ccc2c(c1)ncn2-c1ncnc2c1CC(C)c1ccccc1N2C (stereo not given),22.9% (inactive)
14,c1ccc2nc(-c3ccc4ccccc4n3)ccc2c1,100% (inactive)
15,C=CCc1cc(Cl)cc2c(OC(C)=O)c(C(C)=O)c(-c3ccccc3)nc12,107% (inactive)
16,C=CCOc1ccc(/C(O)=C2\C(=O)C(=O)N(c3nccs3)C2c2ccccc2F)cc1 (stereo not given),103% (inactive)
17,COc1cccc(NC(=O)Cn2cc3c(=O)oc4ccccc4c3n2)c1,103% (inactive)
18,NC(=O)c1c(NC(=O)c2ccc3c(c2)OCO3)sc2c1CCC(=O)C2,-10.8% (active)
19,O=C(Nc1ccc(OCc2nnc(-c3ccc(Cl)cc3)o2)c(F)c1)Nc1ccc(Cl)c(Cl)c1,47% (inactive)
20,O=S(=O)(NCCCNc1nccc(-c2c(-c3ccc(F)c(O)c3)nc3sccn23)n1)c1ccc(Cl)cc1,99.2% (inactive)
